# Where a chain is given by its changes, count along the chain named.
# Tests used:
# Assay in all cases: PBM; 200 nM protein, PBS
# Settings in all cases: dsDNA, one strand shown
# [1] = target: HOXB6 (Homo sapiens, UniProt P17509 132-218, K202E)
# [2] = target: HOXA2 (Homo sapiens, UniProt O43364 129-215, R185T)
# [3] = target: HOXD13 (Homo sapiens, UniProt P35453 263-343, T313R)
# [4] = target: HOXA2 (Homo sapiens, UniProt O43364 129-215, R185K)
# [5] = target: HOXD13 (Homo sapiens, UniProt P35453 263-343)
# [6] = target: HOXD13 (Homo sapiens, UniProt P35453 263-343, T313A)
# [7] = target: HOXA2 (Homo sapiens, UniProt O43364 129-215, Y150S)
# [8] = target: HOXA2 (Homo sapiens, UniProt O43364 129-215)
# [9] = target: HOXB6 (Homo sapiens, UniProt P17509 132-218)
# [10] = target: ALX3 (Homo sapiens, UniProt O95076 139-225, N203Q)
# [11] = target: ALX3 (Homo sapiens, UniProt O95076 139-225, N203S)
# [12] = target: T1, NKX2-6 (Homo sapiens, UniProt A6NCS4 118-204, R150C)
# T1 sequence: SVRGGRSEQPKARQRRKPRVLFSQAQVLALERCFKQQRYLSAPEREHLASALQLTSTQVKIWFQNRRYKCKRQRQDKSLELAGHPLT
# [13] = target: T2, SIX6 (Homo sapiens, UniProt O95475 114-200, L143I)
# T2 sequence: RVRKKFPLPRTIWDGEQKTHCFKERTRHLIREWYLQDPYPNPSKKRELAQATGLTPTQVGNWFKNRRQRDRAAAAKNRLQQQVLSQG
# [14] = target: ALX1 (Homo sapiens, UniProt Q15699 118-204, L144V)
# [15] = target: ALX1 (Homo sapiens, UniProt Q15699 118-204, L144R)
# [16] = target: ALX1 (Homo sapiens, UniProt Q15699 118-204)
# [17] = target: T3, SIX6 (Homo sapiens, UniProt O95475 114-200, L143M)
# T3 sequence: T2 sequence with I30M
# [18] = target: ALX3 (Homo sapiens, UniProt O95076 139-225)
# [19] = target: PROP1 (Homo sapiens, UniProt O75360 56-141)
# [20] = target: PROP1 (Homo sapiens, UniProt O75360 56-141, R99H)
# [21] = target: PROP1 (Homo sapiens, UniProt O75360 56-141, F88S)
# Sequence of PROP1 (Homo sapiens, UniProt O75360 56-141, F88S) (O75360 56-141 F88S): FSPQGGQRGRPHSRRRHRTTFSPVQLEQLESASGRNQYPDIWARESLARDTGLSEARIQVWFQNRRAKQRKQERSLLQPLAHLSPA
# Sequence of HOXB6 (Homo sapiens, UniProt P17509 132-218) (P17509 132-218): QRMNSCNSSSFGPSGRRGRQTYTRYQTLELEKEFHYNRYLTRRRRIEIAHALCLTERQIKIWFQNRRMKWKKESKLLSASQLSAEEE
# Sequence of HOXB6 (Homo sapiens, UniProt P17509 132-218, K202E) (P17509 132-218 K202E): as the sequence (P17509 132-218) above, with K71E counted along it
# Sequence of HOXD13 (Homo sapiens, UniProt P35453 263-343) (P35453 263-343): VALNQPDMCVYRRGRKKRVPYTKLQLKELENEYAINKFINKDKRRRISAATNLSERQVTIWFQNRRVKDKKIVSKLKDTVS
# Sequence of ALX1 (Homo sapiens, UniProt Q15699 118-204) (Q15699 118-204): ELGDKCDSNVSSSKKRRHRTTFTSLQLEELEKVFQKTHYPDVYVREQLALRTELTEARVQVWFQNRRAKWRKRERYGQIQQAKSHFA
# Sequence of ALX3 (Homo sapiens, UniProt O95076 139-225, N203S) (O95076 139-225 N203S): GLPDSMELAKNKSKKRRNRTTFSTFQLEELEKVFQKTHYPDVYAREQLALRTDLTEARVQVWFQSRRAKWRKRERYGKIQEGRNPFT
# Sequence of ALX3 (Homo sapiens, UniProt O95076 139-225, N203Q) (O95076 139-225 N203Q): as the sequence (O95076 139-225 N203S) above, with S65Q counted along it
# Sequence of HOXD13 (Homo sapiens, UniProt P35453 263-343, T313A) (P35453 263-343 T313A): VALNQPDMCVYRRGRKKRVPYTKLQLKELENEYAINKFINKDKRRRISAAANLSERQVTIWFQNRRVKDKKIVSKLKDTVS
# Sequence of ALX1 (Homo sapiens, UniProt Q15699 118-204, L144V) (Q15699 118-204 L144V): as the sequence (Q15699 118-204) above, with L27V counted along it
# Sequence of ALX1 (Homo sapiens, UniProt Q15699 118-204, L144R) (Q15699 118-204 L144R): as the sequence (Q15699 118-204) above, with L27R counted along it
# Sequence of HOXD13 (Homo sapiens, UniProt P35453 263-343, T313R) (P35453 263-343 T313R): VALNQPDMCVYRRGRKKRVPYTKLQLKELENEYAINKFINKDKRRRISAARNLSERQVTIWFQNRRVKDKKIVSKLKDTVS
# Sequence of PROP1 (Homo sapiens, UniProt O75360 56-141, R99H) (O75360 56-141 R99H): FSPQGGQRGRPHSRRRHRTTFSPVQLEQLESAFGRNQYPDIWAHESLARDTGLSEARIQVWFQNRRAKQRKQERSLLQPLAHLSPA
# Sequence of HOXA2 (Homo sapiens, UniProt O43364 129-215, R185K) (O43364 129-215 R185K): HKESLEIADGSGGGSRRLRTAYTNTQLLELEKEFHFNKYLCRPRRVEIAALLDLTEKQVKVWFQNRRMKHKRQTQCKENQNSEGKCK
# Sequence of HOXA2 (Homo sapiens, UniProt O43364 129-215, R185T) (O43364 129-215 R185T): as the sequence (O43364 129-215 R185K) above, with K57T counted along it
# Sequence of HOXA2 (Homo sapiens, UniProt O43364 129-215) (O43364 129-215): as the sequence (O43364 129-215 R185K) above, with K57R counted along it
# Sequence of PROP1 (Homo sapiens, UniProt O75360 56-141) (O75360 56-141): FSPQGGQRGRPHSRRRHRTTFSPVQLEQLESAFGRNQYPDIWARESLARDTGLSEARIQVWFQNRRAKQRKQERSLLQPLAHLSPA
# Sequence of ALX3 (Homo sapiens, UniProt O95076 139-225) (O95076 139-225): as the sequence (O95076 139-225 N203S) above, with S65N counted along it
# Sequence of HOXA2 (Homo sapiens, UniProt O43364 129-215, Y150S) (O43364 129-215 Y150S): as the sequence (O43364 129-215 R185K) above, with Y22S, K57R counted along it
sequence,measurement,setting,value
CGGAGGCC,binding signal,[1],"8.93 upbm affinity estimate (log intensity, higher = more binding, comparable within an allelic series)"
same,binding signal,[2],"7.34 upbm affinity estimate (log intensity, higher = more binding, comparable within an allelic series)"
same,binding signal,[3],"9.47 upbm affinity estimate (log intensity, higher = more binding, comparable within an allelic series)"
same,binding signal,[4],"10.1 upbm affinity estimate (log intensity, higher = more binding, comparable within an allelic series)"
same,binding signal,[5],"9.47 upbm affinity estimate (log intensity, higher = more binding, comparable within an allelic series)"
same,binding signal,[6],"9.66 upbm affinity estimate (log intensity, higher = more binding, comparable within an allelic series)"
same,binding signal,[7],"10.3 upbm affinity estimate (log intensity, higher = more binding, comparable within an allelic series)"
same,binding signal,[8],"7.12 upbm affinity estimate (log intensity, higher = more binding, comparable within an allelic series)"
same,binding signal,[9],"8.97 upbm affinity estimate (log intensity, higher = more binding, comparable within an allelic series)"
TAATATTA,binding signal,[1],"10 upbm affinity estimate (log intensity, higher = more binding, comparable within an allelic series)"
same,binding signal,[10],"8.61 upbm affinity estimate (log intensity, higher = more binding, comparable within an allelic series)"
same,binding signal,[11],"8.68 upbm affinity estimate (log intensity, higher = more binding, comparable within an allelic series)"
AACTACTT,binding signal,[1],"9.54 upbm affinity estimate (log intensity, higher = more binding, comparable within an allelic series)"
same,binding signal,[12],"11.2 upbm affinity estimate (log intensity, higher = more binding, comparable within an allelic series)"
same,binding signal,[9],"10.1 upbm affinity estimate (log intensity, higher = more binding, comparable within an allelic series)"
CCACGGGC,binding signal,[1],"9 upbm affinity estimate (log intensity, higher = more binding, comparable within an allelic series)"
same,binding signal,[3],"9.41 upbm affinity estimate (log intensity, higher = more binding, comparable within an allelic series)"
same,binding signal,[5],"9.46 upbm affinity estimate (log intensity, higher = more binding, comparable within an allelic series)"
same,binding signal,[6],"9.44 upbm affinity estimate (log intensity, higher = more binding, comparable within an allelic series)"
same,binding signal,[9],"9.06 upbm affinity estimate (log intensity, higher = more binding, comparable within an allelic series)"
ATACATAC,binding signal,[13],"10.4 upbm affinity estimate (log intensity, higher = more binding, comparable within an allelic series)"
AGTCCCCC,binding signal,[1],"8.9 upbm affinity estimate (log intensity, higher = more binding, comparable within an allelic series)"
same,binding signal,[14],"6.53 upbm affinity estimate (log intensity, higher = more binding, comparable within an allelic series)"
same,binding signal,[15],"6.37 upbm affinity estimate (log intensity, higher = more binding, comparable within an allelic series)"
same,binding signal,[16],"6.41 upbm affinity estimate (log intensity, higher = more binding, comparable within an allelic series)"
same,binding signal,[9],"8.97 upbm affinity estimate (log intensity, higher = more binding, comparable within an allelic series)"
AGGGAGGA,binding signal,[1],"9.04 upbm affinity estimate (log intensity, higher = more binding, comparable within an allelic series)"
same,binding signal,[9],"9.03 upbm affinity estimate (log intensity, higher = more binding, comparable within an allelic series)"
ATATCTAC,binding signal,[17],"11 upbm affinity estimate (log intensity, higher = more binding, comparable within an allelic series)"
GACCGAGC,binding signal,[1],"8.96 upbm affinity estimate (log intensity, higher = more binding, comparable within an allelic series)"
same,binding signal,[14],"6.39 upbm affinity estimate (log intensity, higher = more binding, comparable within an allelic series)"
same,binding signal,[15],"6.24 upbm affinity estimate (log intensity, higher = more binding, comparable within an allelic series)"
same,binding signal,[16],"6.33 upbm affinity estimate (log intensity, higher = more binding, comparable within an allelic series)"
same,binding signal,[9],"8.92 upbm affinity estimate (log intensity, higher = more binding, comparable within an allelic series)"
ACTATTGA,binding signal,[1],"9.51 upbm affinity estimate (log intensity, higher = more binding, comparable within an allelic series)"
same,binding signal,[10],"8.21 upbm affinity estimate (log intensity, higher = more binding, comparable within an allelic series)"
same,binding signal,[18],"9.1 upbm affinity estimate (log intensity, higher = more binding, comparable within an allelic series)"
same,binding signal,[11],"8.3 upbm affinity estimate (log intensity, higher = more binding, comparable within an allelic series)"
same,binding signal,[9],"10.1 upbm affinity estimate (log intensity, higher = more binding, comparable within an allelic series)"
CCACGCTC,binding signal,[1],"8.98 upbm affinity estimate (log intensity, higher = more binding, comparable within an allelic series)"
same,binding signal,[19],"6.83 upbm affinity estimate (log intensity, higher = more binding, comparable within an allelic series)"
same,binding signal,[20],"6.88 upbm affinity estimate (log intensity, higher = more binding, comparable within an allelic series)"
same,binding signal,[21],"6.58 upbm affinity estimate (log intensity, higher = more binding, comparable within an allelic series)"
same,binding signal,[9],"9.03 upbm affinity estimate (log intensity, higher = more binding, comparable within an allelic series)"
